In the supplement of paper PMC9262897, “Low-cost anti-mycobacterial drug discovery using engineered E. coli” (Nature Communications, 2022):
Counter-ions that a name gives are not always drawn. ± gives the standard deviation of the averaged measurements.

Experiments:
Test in all cases: growth (OD600 after 10 h); higher = more growth (less inhibition)
[1] = test system: E. coli TESEC Alr+ wild-type control; details: compound 0.1 mM; raw OD600 reference: median of DMSO wells 0.241, cell-free background 0.041
Procedure: (§1)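 TESEC Mtb Alr E. coli, or the Alr+ wild-type control, in 384-well plates with Prestwick library compounds at 0.1 mM and 1% DMSO, across arabinose induction levels of 1E3 to 1E7 nM. Growth is read as OD600 after 10 h at 37 °C in triplicate biological replicates.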

[2] = test system: E. coli TESEC Mtb Alr; details: compound 0.1 mM
Procedure: as §1

[3] = test system: E. coli TESEC Mtb Asd; details: compound 0.1 mM
Procedure: (§2)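 TESEC E. coli strains in which the native enzyme is deleted and replaced by arabinose-inducible Mtb Asd, DapB, CysH or TrpD, each grown in its selective medium. Strains were screened against the Prestwick library at 0.1 mM and 1% DMSO in 384-well format at low and high arabinose induction. Growth is read as OD600 after 10 h in triplicate.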

[4] = test system: E. coli TESEC Mtb DapB; details: compound 0.1 mM
Procedure: as §2

[5] = test system: E. coli TESEC Mtb Alr; details: compound 0.1 mM; remark: listed apart in the source
Procedure: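 TESEC Mtb Alr E. coli (ΔaraC ΔtolC ΔentC Δalr ΔdadX, arabinose-inducible Mtb Alr) or the Alr+ wild-type control strain, grown in defined M9-fructose medium without D-alanine in 96-well plates with Prestwick library compounds at 0.1 mM and 1% DMSO. Low Alr induction is 0.1 µM arabinose and high induction is 10 mM arabinose.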

[6] = arabinose 1000 nM, raw OD600 reference: median of DMSO wells 0.294, cell-free background 0.041
[7] = arabinose 10000 nM, raw OD600 reference: median of DMSO wells 0.264, cell-free background 0.041
[8] = arabinose 100000 nM, raw OD600 reference: median of DMSO wells 0.201, cell-free background 0.041
[9] = arabinose 1000000 nM, raw OD600 reference: median of DMSO wells 0.193, cell-free background 0.041
[10] = arabinose 10000000 nM, raw OD600 reference: median of DMSO wells 0.146, cell-free background 0.041
[11] = arabinose induction (level): High, raw OD600 reference: median of DMSO wells 0.331, cell-free background 0.041
[12] = arabinose induction (level): Low, raw OD600 reference: median of DMSO wells 0.417, cell-free background 0.041
[13] = arabinose induction (level): High, raw OD600 reference: median of DMSO wells […], cell-free background 0.041
[14] = arabinose induction (level): Low, raw OD600 reference: median of DMSO wells 0.227, cell-free background 0.041
[15] = arabinose 100 nM, raw OD600 reference: median of DMSO wells 0.413, cell-free background 0.052
[16] = arabinose 10000000 nM, raw OD600 reference: median of DMSO wells […], cell-free background 0.052

SMILES	growth [1]	growth [2, 6]	growth [2, 7]	growth [2, 8]	growth [2, 9]	growth [2, 10]	growth [3, 11]	growth [3, 12]	growth [4, 13]	growth [4, 14]	growth [5, 15]	growth [5, 16]
Cc1cc(C(C)(C)C)c(O)c(C)c1CC1=NCCN1 [Oxymetazoline hydrochloride]	0.236 ± 0.0092	0.302 ± 0.0066	0.263 ± 0.014	0.196 ± 0.011	0.17 ± 0.011	0.165 ± 0.011	0.372 ± 0.07	0.416 ± 0.035	0.202 ± 0.016	0.251 ± 0.028	0.414 ± 0.013	0.328 ± 0.011
COC(=O)Nc1nc2cc([S+]([O-])c3ccccc3)ccc2[nH]1 (centres undefined) [Oxfendazol]	0.251 ± 0.016	0.304 ± 0.014	0.2674 ± 0.00072	0.195 ± 0.024	0.165 ± 0.0037	0.1348 ± 0.00046	0.276 ± 0.08	0.382 ± 0.044	0.173 ± 0.0069	0.174 ± 0.042	0.407 ± 0.011	0.312 ± 0.022
CCN(CC)CCOC(=O)c1ccc(N)cc1 [Procaine hydrochloride]	0.254 ± 0.0063	0.254 ± 0.065	0.273 ± 0.0077	0.2 ± 0.034	0.193 ± 0.0097	0.146 ± 0.0049	0.339 ± 0.035	0.384 ± 0.038	0.203 ± 0.026	0.251 ± 0.046	0.412 ± 0.0056	0.259 ± 0.17
CC(=O)[C@@]1(O)CC[C@H]2[C@@H]3C[C@H](C)C4=CC(=O)C=C[C@]4(C)[C@@]3(F)[C@@H](O)C[C@@]21C [Fluorometholone]	0.235 ± 0.021	0.308 ± 0.011	0.248 ± 0.011	0.2 ± 0.018	0.13 ± 0.007	0.153 ± 0.0031	0.457 ± 0.013	0.428 ± 0.019	0.209 ± 0.0065	0.272 ± 0.017	0.423 ± 0.007	0.334 ± 0.049
CN(C)c1nc(N(C)C)nc(N(C)C)n1 [Altretamine]	0.251 ± 0.0091	0.315 ± 0.018	0.254 ± 0.0079	0.209 ± 0.0047	0.176 ± 0.008	0.163 ± 0.009	0.475 ± 0.017	0.436 ± 0.037	0.217 ± 0.015	0.267 ± 0.019	0.404 ± 0.017	0.317 ± 0.02
COc1ccc2c(c1)C(=O)N(CCc1ccc(S(=O)(=O)NC(=O)NC3CCCCC3)cc1)C(=O)C2(C)C [Gliquidone]	0.06 ± 0.018	0.0483 ± 0.0024	0.04083 ± 0.00021	0.0728 ± 0.0039	0.0491 ± 0.00068	0.119 ± 0.0032	0.126 ± 0.027	0.0965 ± 0.065	0.157 ± 0.015	0.173 ± 0.0091	0.108 ± 0.046	0.116 ± 0.0081
CC(C)OC(=O)C(C)(C)Oc1ccc(C(=O)c2ccc(Cl)cc2)cc1 [Fenofibrate]	0.219 ± 0.0026	0.235 ± 0.015	0.245 ± 0.0051	0.143 ± 0.0063	0.0897 ± 0.0018	0.161 ± 0.0021	0.298 ± 0.013	0.397 ± 0.039	0.176 ± 0.015	0.215 ± 0.037	0.401 ± 0.016	0.089 ± 0.01
O=C(OCCOCCO)c1ccccc1Nc1cccc(C(F)(F)F)c1 [Etofenamate]	0.0458 ± 0.00036	0.0491 ± 0.0032	0.0483 ± 0.00084	0.049 ± 0.0019	0.0472 ± 0.002	0.0499 ± 0.0013	0.0525 ± 0.0012	0.0509 ± 0.0012	0.0997 ± 0.078	0.0543 ± 0.0018	0.185 ± 0.19	0.0516 ± 0.0022
CC(C)(C)NCC(O)c1ccc(O)c(CO)c1 (centres undefined) [Salbutamol]	0.241 ± 0.0029	0.285 ± 0.015	0.271 ± 0.0082	0.192 ± 0.0026	0.183 ± 0.0057	0.137 ± 0.0049	0.318 ± 0.067	0.436 ± 0.032	0.215 ± 0.015	0.233 ± 0.028	0.43 ± 0.0098	0.383 ± 0.017
CCC(C)(C)c1ccc(CC(C)CN2C[C@@H](C)O[C@@H](C)C2)cc1 (some centres undefined) [Amorolfine hydrochloride]	0.0552 ± 0.0076	0.107 ± 0.0069	0.0519 ± 0.0014	0.0591 ± 0.0048	0.04143 ± 0.00023	0.0502 ± 0.0026	0.237 ± 0.052	0.284 ± 0.031	0.168 ± 0.02	0.197 ± 0.017	0.0639 ± 0.0015	0.0533 ± 0.0014
Clc1ccc(C(c2ccccc2Cl)C(Cl)Cl)cc1 (centres undefined) [Mitotane]	0.224 ± 0.0027	0.215 ± 0.017	0.224 ± 0.01	0.183 ± 0.012	0.0935 ± 0.018	0.133 ± 0.013	0.213 ± 0.018	0.204 ± 0.018	0.208 ± 0.0072	0.224 ± 0.033	0.38 ± 0.011	0.0729 ± 0.0022
CO[C@@]1(NC(=O)CSCC#N)C(=O)N2C(C(=O)O)=C(CSc3nnnn3C)CS[C@@H]21 [Cefmetazole sodium salt]	0.0393 ± 0.0013	0.0392 ± 0.0012	0.0395 ± 0.00076	0.0392 ± 0.0027	0.03973 ± 5.8e-05	0.03957 ± 0.00025	0.0524 ± 0.0042	0.0557 ± 0.0072	0.0493 ± 0.0012	0.0513 ± 0.0023	0.0461 ± 0.00055	0.0549 ± 0.0037
CC(C)CC(=O)N[C@H](C(=O)N[C@H](C(=O)N[C@@H](CC(C)C)[C@@H](O)CC(=O)N[C@@H](C)C(=O)N[C@@H](CC(C)C)[C@@H](O)CC(=O)O)C(C)C)C(C)C [Pepstatin A]	0.226 ± 0.0077	0.307 ± 0.0049	0.271 ± 0.0051	0.234 ± 0.043	0.202 ± 0.02	0.15 ± 0.0034	0.419 ± 0.028	0.427 ± 0.064	0.172 ± 0.0073	0.246 ± 0.046	0.412 ± 0.005	0.345 ± 0.036
Cc1ccc(-c2cc(C(F)(F)F)nn2-c2ccc(S(N)(=O)=O)cc2)cc1 [Celecoxib]	0.0401 ± 0.00046	0.041 ± 0.0023	0.0401 ± 0.00091	0.0415 ± 0.0019	0.0418 ± 0.0037	0.04133 ± 0.00035	0.04733 ± 0.00047	0.0479 ± 0.00085	0.0473 ± 0.00055	0.0486 ± 0.0019	0.308 ± 0.021	0.0533 ± 0.0036
Nc1nc(NC2CC2)c2ncn([C@H]3C=C[C@@H](CO)C3)c2n1 [Abacavir Sulfate]	0.238 ± 0.018	0.295 ± 0.024	0.253 ± 0.0039	0.182 ± 0.012	0.18 ± 0.0053	0.133 ± 0.0075	0.317 ± 0.022	0.423 ± 0.015	0.183 ± 0.018	0.212 ± 0.038	0.408 ± 0.016	0.339 ± 0.0091
COC(=O)[C@@H]1[C@H]2C[C@H]3c4[nH]c5ccccc5c4CCN3C[C@@H]2CC[C@@H]1O [Yohimbine hydrochloride]	0.217 ± 0.0081	0.28 ± 0.007	0.265 ± 0.0075	0.176 ± 0.011	0.142 ± 0.0078	0.142 ± 0.0022	0.163 ± 0.031	0.318 ± 0.074	0.166 ± 0.01	0.19 ± 0.012	0.409 ± 0.011	0.343 ± 0.031
Clc1ccc(COC(Cn2ccnc2)c2ccc(Cl)cc2Cl)c(Cl)c1 (centres undefined) [Miconazole]	0.0977 ± 0.098	0.201 ± 0.11	0.03953 ± 0.00021	0.0741 ± 0.0079	0.03923 ± 0.00025	0.141 ± 0.061	0.0471 ± 0.00055	0.0481 ± 0.0013	0.0949 ± 0.0049	0.134 ± 0.1	0.051 ± 0.0039	0.083 ± 0.0044
